Assay outcomes deposited in PubChem BioAssay by National Center for Advancing Translational Sciences (NCATS).
A selection: hits, their analogues and other compounds. The true share with any hit is near 18%.
LDHA block – qHTS assay for inhibitors of human lactate dehydrogenase; L-lactate dehydrogenase A chain (Homo sapiens), P00338; purified LDHA, NADH/diaphorase-resazurin fluorescence; stronger effect = lower value; activity change, % (values are at about 110 or 230 µM); actives 0.15% (n = 480,000); in the data active = activity change below about -30%; inconclusive = mostly about -25% to -30%;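 also: plate controls were DMSO wells for no effect and wells without enzyme for full effect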
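Human LDH5 (2 nM) was incubated with 0.06 mM NADH and 0.2 mM pyruvate for 5 min at room temperature in Tris pH 7.4. Remaining NADH was coupled through diaphorase/resazurin, and resorufin fluorescence was read at 0 and 20 min.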
RORgamma inh – qHTS for inhibitors of ROR gamma transcriptional activity. actives 5.4% (n = 310,000). Drosophila S2 Gal4-RORgamma UAS-luciferase reporter, 20 h. Potency, µM (titrated, usually from 53.6 µM), inactives show at the highest dose activity change, negative = inhibition, actives largely listed as inhibitors. Nuclear receptor ROR-gamma (Mus musculus), P51450; also: potency is read from the fitted curve at half-maximal effect; nearly all actives have a fitted effect of over 60% in size
Target sequence (P51450 whole entry, looked up, the tested form may be a part): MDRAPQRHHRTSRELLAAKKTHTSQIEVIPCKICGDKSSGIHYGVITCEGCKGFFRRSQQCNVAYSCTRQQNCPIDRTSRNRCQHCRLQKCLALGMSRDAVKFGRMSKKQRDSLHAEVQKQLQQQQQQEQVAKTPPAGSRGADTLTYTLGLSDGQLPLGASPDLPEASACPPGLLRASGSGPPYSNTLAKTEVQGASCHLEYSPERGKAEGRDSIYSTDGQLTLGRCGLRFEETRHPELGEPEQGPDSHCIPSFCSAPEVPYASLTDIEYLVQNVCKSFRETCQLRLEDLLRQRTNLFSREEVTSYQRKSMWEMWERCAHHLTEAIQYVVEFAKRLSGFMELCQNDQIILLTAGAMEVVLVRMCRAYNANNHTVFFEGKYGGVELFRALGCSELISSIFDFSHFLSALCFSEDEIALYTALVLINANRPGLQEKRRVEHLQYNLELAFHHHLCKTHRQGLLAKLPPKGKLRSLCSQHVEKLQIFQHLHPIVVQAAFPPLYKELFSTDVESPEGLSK
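A Gal4/UAS one-hybrid system in insect cells: metallothionein-promoter Gal4–ROR gamma fusion plus Photinus luciferase reporter. Copper sulfate 700 uM final, 20 hr ambient incubation, luminescent detection after 10 min with reagent.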
TDP1 cell CPT – qHTS for Inhibitors of human tyrosyl-DNA phosphodiesterase 1 (TDP1): qHTS in cells in presence of CPT; chicken DT40 Tdp1-/-;hTDP1 cells + 20 nM CPT, ATP luminescence, 48 h; Potency, µM (top dose mostly 46.2 µM), inactives show at the top dose activity change, negative = growth inhibition, usual class: inhibitors; actives 12% (n = 420,000); AID 686979, 2013; also: potency is read from the fitted curve at half-maximal effect; nearly all actives have a fitted effect of over 55% in size
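Cell growth measured by CellTiter-Glo luminescence after a minimum 48 h, 37 C compound exposure with 20 nM CPT in Tdp1-knockout DT40 cells stably expressing hTDP1, seeded 400/well; qHTS titration format.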
IL1B secr inh – qHTS for Inhibitors of Inflammasome Signaling: IL-1-beta AlphaLISA Primary Screen | THP-1 LPS/ATP IL-1B secretion, AlphaLISA, 16 h; stronger effect = lower value | activity change, % at 57.5 µM | actives 4.7% (n = 360,000); in the data active = activity change below about -50%; inconclusive = mostly about -30% to -49%
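THP-1 cells pretreated 1 hr with compounds (up to 57.5 uM final), then stimulated with LPS (250 ng/mL final) plus ATP (1.25 mM final); secreted IL-1B measured by AlphaLISA after 16 hr, decreased signal indicating inhibition.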
VP16 counter – VP16 counterscreen qHTS for inhibitors of ROR gamma transcriptional activity; Drosophila S2 Gal4-VP16 UAS-luciferase, luminescence, 20 h; Potency, µM (series often up to 53.6 µM), inactives show top-dose activity, negative = inhibition, hits mostly inhibitors; AID 2546, 2010; actives 3.5% (n = 310,000);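 also: Gal4-VP16 expression switched on by copper sulfate through the metallothionein promoter; potency is read from the fitted curve at half-maximal effect; nearly all actives have a fitted effect of over 50% in size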
DT40 TDP1 no CPT – qHTS for Inhibitors of human tyrosyl-DNA phosphodiesterase 1 (TDP1): qHTS in cells in absence of CPT | DT40 Tdp1-/- hTDP1 cells, no CPT, ATP luminescence, 48 h | Potency, µM (titrated, usually from 46.2 µM), for the others: top-dose activity change, negative = growth inhibition, actives largely listed as inhibitors | actives 15% (n = 420,000) | AID 686978, 2013; also: potency is read from the fitted curve at half-maximal effect; nearly all actives have a fitted effect of over 55% in size
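Luminescent ATP content (CellTiter-Glo) served as the growth readout. Knockout chicken DT40 cells expressing human TDP1 were exposed to compounds without camptothecin for a minimum 48 hr at 37 °C.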
* marks the source's active call; other numbers are inactive results; ? = inconclusive; nt = not tested or not shown; ! = repeats disagree; [ ] = remark or other dose. Unless noted, calls follow the shape of the dose curve; as a rule, active = well fitted curve in the direction sought with a large enough effect; inconclusive = small, poorly fitted or top-dose-only effect, or another doubt; inactive = no such curve, though single readings can be large; an effect the other way counts as inactive or inconclusive. Unless noted, % is scaled to controls: 0 for no effect and ±100 for the full control effect.

SMILES	LDHA block	RORgamma inh	TDP1 cell CPT	IL1B secr inh	VP16 counter	DT40 TDP1 no CPT
CC(Sc1n[nH]c(-c2cccs2)n1)C(=O)Nc1cccc(Cl)c1Cl (stereo unspecified)	16.4	nt	nt	nt	nt	nt
Cc1cc(Nc2cccc(C)c2C)c2ccc(C)c(C)c2n1	2.9	nt	nt	nt	nt	nt
CN(C(=O)COc1ncnc2ccc(Br)cc12)c1ccccc1	-6.7	nt	nt	nt	nt	nt
COc1cc(/C=C/c2nc(C#N)c(NCc3ccco3)o2)cc(OC)c1OC	9.9	nt	nt	nt	nt	nt
C/C(=N\NC(=O)c1cccc2ccccc12)c1ccc(C)s1	6.9	nt	nt	nt	nt	nt
Cc1ccc(-c2cc(C(=O)N/N=C/c3ccoc3)c3ccccc3n2)cc1	-0.2	7.08µM*	?	-4.6	10µM*	?
CCOc1cc(/C=C/c2cc(C(=O)O)c3ccccc3n2)ccc1OC	-3.4	12.6µM*	4.4%	24.7	?	-17.3%
COc1cccc(-c2ncc3ccccc3c2COC(=O)CCC(=O)O)c1	-0.3	nt	-18.2%	-5.5	nt	-10.7%
Cc1sc2ncnc(NCC(O)c3ccc([N+](=O)[O-])cc3)c2c1C (stereo unspecified)	-8.5	?	7.31µM*	-55.0*	5.01µM*	2.91µM*
O=C1CN2C(=Nc3ccc(Br)cc3C2c2ccccc2)CCN1 (stereo unspecified)	-3.1	0.8%	-6.8%	25.3	-3.7%	-22.4%
COc1ccc(/C=N/OCC(=O)Nc2nc3ccccc3s2)cc1OC	-1.5	1.8%	?	-50.3*	?	?
COc1cc(OC)c(/C=C/c2cc3ccccc3c[n+]2C)c(OC)c1	-22.2	nt	0.501µM*	nt	nt	1µM*
O=C1CCN(C(=O)c2ccccc2)c2ccccc21	-6.0	nt	-5.7%	0.0	nt	-20.6%
CC(C)(C)c1ccc(CCC(=O)NC(C(N)=O)c2ccccc2)cc1 (stereo unspecified)	-7.1	nt	nt	nt	nt	nt
O=C(OCC12CC3CC(CC(C3)C1)C2)c1ccc(NCc2cc(O)ccc2O)cc1	17.8	nt	1.46µM*	-51.8*	nt	0.731µM*
COc1ccccc1/C=C/c1nc(C#N)c(N(C)Cc2ccccc2)o1	2.2	nt	nt	nt	nt	nt
CCC(CC)=N/N=C/c1c(O)n(CC)c2cc(C3=NNC(=O)CC3)ccc12	6.9	?	?	-10.8	?	9.2µM*
Cc1cccc(C(=O)N2CCC(c3nc4ccccc4o3)CC2)c1	-4.2	nt	nt	nt	nt	nt
CCCN(Cc1nnc(-c2ccccc2Cl)o1)C(=O)c1ccc(F)cc1Cl	-0.8	nt	nt	nt	nt	nt
CCOC(=O)c1ccc(NC(=S)N(CCCN2CCN(CC)CC2)Cc2cccs2)cc1	-4.4	27.9%	?	-1.2	-8.2%	18.4µM*
CCCN(CCC)c1nc(NC2CCN(C(=O)OCC)CC2)nc(OC)n1	-4.4	-22.4%	16.4µM*	-5.9	?	20.6µM*
N#CC1=C(SCc2ccccc2Br)NC(=O)C(C#N)C12CCCCC2 (stereo unspecified)	-2.7	nt	nt	nt	nt	nt
Cc1ccc2nc(C(C)(C)C)c(Cc3ccsc3)n2c1	7.0	nt	?	19.0	nt	18.4µM*
O=C(c1ccc(N2CCOCC2)c([N+](=O)[O-])c1)N1CCCCC1	-2.6	3.2%	-10.9%	39.4	0.0%	0.9%
COc1cccc(CC(=O)Nc2ccc(-c3nc4ccccc4s3)cc2)c1	-2.1	nt	-21.5%	nt	nt	-4.7%
COc1ccccc1N1CCN(C(=O)Cn2ncc3c(=O)oc4ccc(C)cc4c32)CC1	-2.2	nt	-27.4%	nt	nt	?
COCCNC(=O)c1ccc2c(c1)NC(=O)CS2	-5.7	1.5%	-0.3%	30.7	-14.1%	-19.0%
